This passage reports PBM binding z-score results from the supplement of paper PMC6555819.

In this experiment the test system is VDR:RXRa (NR concentration 270 nM, RXRa partner concentration 90 nM). The experiment can be described thus: PBM binding z-score (relative to random genomic background probes); higher = stronger binding; sequences stand for … in GC…GCGATTGACAGCGTAGAATGAAGG
On the procedure:
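Protein-binding microarray (Agilent 4x180K custom design, double-stranded 60-nt probes: 5' GC cap, 34-nt variable region, 24-nt constant primer region; full probe sequence given). Purified or IVT nuclear receptor:RXRα heterodimers (3:1 NR:RXRα, mostly 270:90 nM) or homodimers were incubated for 1 h in PBS with 2% milk and no ligand, then detected with Alexa488 antibodies. Fluorescence from o1-orientation probes (~5 replicates averaged) was converted to z-scores against 500 random hg19 background probes. Variable regions are seed direct-repeat (DR0–DR5) sites, all their single-nucleotide variants and half-site ablations.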
On to CGTCCCAGGTCAGAGAGGTCAGTGAATGCCGAGT, for which the PBM binding z-score turned out to be 6.8.

Consider GATACAGGGTCAGCTAGAGTCCAGAGTATGGAAA, for which the PBM binding z-score turned out to be 4.13. On to CGGACTAGGTCATCCAGGACAGTGAATACATTGA, for which the PBM binding z-score worked out at 4.36. Take GCTGATAGGTCAACTGATGGTCAGCTAAAGCTCG: the PBM binding z-score was determined as 2.69. TCATATAGGTAAACAGGGGAAAGTCCGTAAGTTA yielded a PBM binding z-score of 1.06.

Regarding TCGAGTAGGTTAGTCGGGGCCTTCAGCCAACATA, the PBM binding z-score is -0.158.

CGAACTAGGTCATCCAGGACACTGAATACATTGA yielded a PBM binding z-score of 5.27. Then AGCGAAAGGTCGTGAGGTGAGTATACAGAAAGGC, with 3.51; and CCTCGGAGGACCACAGGAGGTCAGAGCTGCCAGA, with 1.43.

The sequence CGTCCAAGGTCAAAGGTGAGTGAAGAGATGACGG showed a PBM binding z-score of 4.94. Then TATACAGGGTCAAAGGCCAGAGTGCGAATGTCGA, with 4.88.

The sequence AATACAGGGTCACTAGGACAGAGTAGGTACGAAT came in with a PBM binding z-score of 3.97. For GGAACGAGGGAATTCGAGTTGATAGCATGGCGAT, the PBM binding z-score is -0.217. Then ACTATTTGGTCAGCTGAGGTCACACACAATTCGG, with 4.64; and CGAACTAGGTCATTGACGGGACAGTGAATAGTAA, with 1.86; and AGTCATAGTTCATCTAGGTAACGTAAGATATGCT, with 2.54. In the case of GCTAGTTGGTCAGTAAAAGGTCACACGCCGGTCG, the PBM binding z-score amounted to 3.87.

AGAATGAGGTTACCAAAGATCAGGGCAACGCTTG had a PBM binding z-score of 1.69. Sequence ATCGAAAGGTCGTGAGGTGAGTATGCAGAAAGGC returned a PBM binding z-score of 3.57.

As for GCTATTAGTCGAAAGGGCAACCGAATGATTCTCG, the PBM binding z-score was found to be 0.247. With CAAACTAGGTCACAGAGGTCAATGTCCGTGCGTA the figure was 7.62; with TCTTGTAGATCAACAGCAGGTTAAGAAAGATCGA, 0.341; with ATCTCTAGGTCAGACTCAGTTCAGTGAAGAACGC, 3.36. Then ATCTCTAGGTAAGACCCAGTTCAGTGAAGAACGC, with 1.04; and ATCTCTAGGTAAGACTCAGCTCAGTGAAGAACGC, with -0.134.

As for ACAGACAGGTGATGTAGGTAACTCAGGCTATCAT, the PBM binding z-score is -0.00251.

As to CCTCGGAGGACAACAGGAGGTGAGAGCTGCCAGA, the PBM binding z-score was -0.342.

For TCGAGTAGGTTAGTTGGGGCATTCAGCCAACATA, the PBM binding z-score came to 0.811. As for GCTGCTAGGTCAGGTTGGTCAGCGAACGGGTACG, the PBM binding z-score amounted to 0.566.

For the sequence CCGACTGGGGCAGAAAGCTTACCATACCATCCGG, the PBM binding z-score was -0.904. TCTAGCAGGCCAGAGAGTCACTCAAGAGGTACGG: the PBM binding z-score was -0.279. On to TCTATTAGATGATTAGGGCAACCGAAACAGCGGA, for which the PBM binding z-score came to 0.44. Then CAAACTAGGTCAAGAGGTCAATGTCCGCTTCCCG, with 5.64; and TCTAGTTGGTCAAAGGTCACACGCTCGAAATGCG, with 5.38; and CCTATTAGTTGAGCATAAGGGCAACCGAAGCTCG, with 0.408. Then CCTAGTTTGTCAAGGTCACACACGCTATAGGTAC, with 4.46; and CGAACTAGGTCATCAAGGACAGTGAATACATTGA, with 5.54; and GGAACGAGGGCAAGTTGATAGCGGAGTTTGATGG, with 0.636.

The sequence TCTTGTAGATCAACAGGAGGTTAAAAAAGATCGA showed a PBM binding z-score of 0.744.

ATATGTAGGTTAAGGGTTATTCAGGTTGGTTCGC returned a PBM binding z-score of 3.27.
